Laboratory results taken from publication PMC5540273 (PLoS ONE, 2017).

Experiments:
Settings in all cases: concentration: 1 μM,replicates: in singlicate; n = 1
[1] = system: MTOR
[2] = system: MUSK
[3] = system: MYLK2
[4] = system: MYLK4
[5] = system: MYLK
[6] = system: MYO3A
[7] = system: MYO3B
[8] = system: T1, NDR1
T1 construct: gene STK38

[9] = system: NDR2
[10] = system: NEK10
[11] = system: NEK11
[12] = system: NEK1
[13] = system: NEK2
[14] = system: NEK3
[15] = system: NEK4
[16] = system: NEK5
[17] = system: NEK6
[18] = system: NEK7
[19] = system: NEK9
[20] = system: T2, NIK
T2 construct: gene MAP3K14
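Also: KINOMEscan kinase panel screen.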

| Structure (SMILES) | %Inh [1] [%] | %Inh [2] [%] | %Inh [3] [%] | %Inh [4] [%] | %Inh [5] [%] | %Inh [6] [%] | %Inh [7] [%] | %Inh [8] [%] | %Inh [9] [%] | %Inh [10] [%] | %Inh [11] [%] | %Inh [12] [%] | %Inh [13] [%] | %Inh [14] [%] | %Inh [15] [%] | %Inh [16] [%] | %Inh [17] [%] | %Inh [18] [%] | %Inh [19] [%] | %Inh [20] [%] |
| --- | --- | --- | --- | --- | --- | --- | --- | --- | --- | --- | --- | --- | --- | --- | --- | --- | --- | --- | --- | --- |
| O=C(NCCNc1ccnc(NCc2ccc(F)cc2)n1)c1cc2ccccc2s1 [GSK1379944] | 1 | 5 | 0 | 1 | 14 | 0 | 0 | 0 | 0 | 0 | 0 | 0 | 4 | 11 | 19 | 85 | 0 | 0 | 0 | 0 |
| CCn1c(-c2nonc2N)nc2c(C#CC(C)(C)O)nc(OCCN)cc21.Cl.Cl [GSK902056] | 13 | 20 | 33 | 6 | 4 | 0 | 0 | 31 | 16 | 6 | 3 | 0 | 13 | 4 | 20 | 0 | 0 | 0 | 0 | 63 |
| Nc1nc(Nc2ccccc2)cc(-c2ccc3c(N)n[nH]c3c2)n1 [GSK2225749] | 13 | 4 | 51 | 16 | 0 | 0 | 0 | 0 | 0 | 0 | 11 | 0 | 14 | 0 | 5 | 0 | 0 | 0 | 11 | 20 |
| Cc1cc2cn[nH]c2cc1-c1cccc2c(N)c(C(N)=O)nnc12 | 3 | 0 | 0 | 10 | 71 | 14 | 0 | 85 | 0 | 86 | 27 | 0 | 12 | 33 | 18 | 2 | 17 | 0 | 15 | 40 |
| CC(C)N1C(=O)Cc2cc(Nc3ncc(C(F)(F)F)c(NCc4cccc(S(C)(=O)=O)c4)n3)ccc21 | 0 | 15 | 0 | 0 | 10 | 0 | 3 | 35 | 0 | 0 | 0 | 0 | 0 | 37 | 0 | 1 | 0 | 12 | 2 | 0 |
| Cl.Cl.NC[C@H](Cc1ccc(C(F)(F)F)cc1)NC(=O)c1cc(Br)c(-c2ccnc3[nH]ccc23)s1 [GSK1487252] | 11 | 0 | 25 | 45 | 55 | 2 | 9 | 93.3 | 41 | 16 | 0 | 15 | 0 | 23 | 4 | 4 | 0 | 0 | 3 | 0 |
| O=C(NCCCN1CCOC1=O)c1cnc(NCc2cc(Cl)ccc2Cl)nc1NC1CCCC1 | 19 | 11 | 0 | 6 | 14 | 0 | 16 | 31 | 0 | 13 | 0 | 0 | 7 | 31 | 0 | 0 | 7 | 22 | 0 | 16 |
| Cc1ccc(-n2nc(C(C)(C)C)cc2NC(=O)Nc2ccc(OCCN3CCOCC3)c3ccccc23)cc1 [GW839464] | 19 | 0 | 0 | 0 | 3 | 0 | 15 | 5 | 2 | 0 | 0 | 2 | 0 | 9 | 0 | 21 | 0 | 0 | 0 | 0 |
| CNC(=O)c1ccccc1Sc1ccc2c(/C=C/c3ccccn3)n[nH]c2c1 | 52 | 51 | 9 | 6 | 14 | 0 | 0 | 9 | 0 | 18 | 0 | 0 | 5 | 32 | 0 | 11 | 0 | 26 | 1 | 0 |
| Cc1cc(C(=O)Nc2ccc(Oc3ccc4nc(NC(=O)C5CC5)cn4n3)cc2)nn1-c1ccccc1 | 9 | 59 | 0 | 5 | 9 | 0 | 21 | 8 | 3 | 0 | 0 | 1 | 10 | 0 | 0 | 0 | 10 | 0 | 0 | 0 |
| C[C@@H](Oc1cc(-c2cnn(C3CCNCC3)c2)cnc1N)c1c(Cl)ccc(F)c1Cl | 2 | 75 | 20 | 30 | 21 | 0 | 0 | 19 | 6 | 60 | 0 | 0 | 0 | 24 | 20 | 0 | 14 | 35 | 26 | 0 |
| COc1ccc(C[C@@H](CN)NC(=O)c2cc(Br)c(-c3ccnc4[nH]ccc34)s2)cc1.Cl.Cl [GSK1389063] | 17 | 20 | 52 | 98.5 | 99.6 | 10 | 0 | 96.8 | 78 | 23 | 14 | 0 | 29 | 22 | 1 | 19 | 0 | 0 | 0 | 37 |
| CN(C)CCOc1ccc(-c2cc(-c3c[nH]nc3-c3ccccn3)ccn2)cc1 [GW835314] | 0 | 9 | 0 | 0 | 15 | 0 | 30 | 14 | 0 | 0 | 25 | 0 | 3 | 33 | 0 | 0 | 10 | 8 | 11 | 44 |
